PubChem BioAssay (NCI)
Values joined by “and” are separate entries in the source; they are usually repeats but may differ in a detail not shown here. Equal values may be shown once. About 83,000 compounds went through this panel and 20% of them were active in at least one assay; those are over-represented in the sample as a whole.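 Method: cells in 96-well plates; compound added at one concentration; 48 h incubation; percent growth measured; values under 10 scored active.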 A number with no mark means an inactive call. Active and inactive are the calls of the source.

system: NCI-H322M lung; assay: NCI-60 one-dose screen, 48 h (100 = growth as untreated, 0 = no growth, -100 = all killed); settings: 0.25 µM
Protocol: Growth inhibition of the NCI-H322M human Non-Small Cell Lung tumor cell line is measured as a screen for anti-cancer activity. Cells are grown in 96 well plates and exposed to the test compound for 48 hours. Compounds are tested at a single concentration, which is 10^-5 M for most compounds. The reported endpoint is percent growth (GI% or GIPRCNT), where numbers from 0 - 100% represent growth inhibition, and numbers from -100% - 0 represent cell death. For example, a value of 40 represents 60% growth inhibition. A value of 0 means no net growth occurred over the course of the experiment. A value of -40 indicates 40% of cells at the beginning of the experiment died by the end of the experiment. A value of -100 means all cells are dead at the end of the experiment.
NCI-60 Human Tumor Cell Lines Screen was performed using the standard one-dose NCI protocol, which is described in more detail at https://dtp.cancer.gov/discovery_development/nci-60/default.htm.
Compounds with GIPRCNT values below 10 were considered active. Activity score was based on GIPRCNT using the following formula: […]
Score is 0 for GIPRCNT values of 100 or above, 50 for GIPRCNT values of 0, and 100 for GIPRCNT values of -100.

Structure (SMILES)	growth [%]
CCCCCCCCCCCCCCCc1ccc(Cl)c(O)c1Cl (tested in a mixture with another compound)	61.5

same assay, conditions: 10 µM

Structure (SMILES)	growth [%]
Cc1[nH]c(-c2nc3ccccc3[nH]2)c(C)c1C(=O)NC(C)C1CCCCC1 (stereo not given)	89.1
CCCCCCCCCCCCCCCc1ccc(Cl)c(O)c1Cl (tested in a mixture with another compound)	107

same assay, conditions: 10 µM unless noted

Structure (SMILES)	growth
CC(=O)NC(Cc1ccccc1)C(=O)Oc1ccc2ccccc2c1 (stereo not given)	124% and 108%
O=[N+]([O-])c1ccc(Oc2ccccc2)cc1	104% and 111%
Nc1nc2ncc(CNc3ccc(C(=O)N[C@@H](CCc4nn[nH]n4)C(=O)O)cc3)nc2c(=O)[nH]1	103% and 102%
OCc1ccccn1	105%
O=C=NC(c1ccccc1)(c1ccccc1)c1ccccc1	104%
CCCCCN(CCCCC)CC(O)c1cc2c(c3ccccc13)CCCC2 (stereo not given)	71.3% and 38.5%
COc1ccc(-c2ncnc3c2ncn3C/C=C/CCl)cc1	100% and 105%
COc1cc(NS(C)(=O)=O)ccc1Nc1c2ccccc2nc2c(C)cccc12	22.8% and 28.6%
O=C(O)c1cc(C(=O)O)cc([N+](=O)[O-])c1	105%
S=C1SCN(Cc2ccccc2)CN1Cc1ccccc1	94.5%
CN(C)c1ccc(/C=C(\C#N)c2ccccc2)cc1	64% and 57.1% and 47.6%
CCN1CCN(CCNc2nccc(-c3c(-c4cccc(O)c4)nc4sccn34)n2)S1(=O)=O	66% and 68.3%
O=C(O)CCCCc1ccc([N+](=O)[O-])cc1	112% and 96.7%
Cc1ccc(S(=O)(=O)Nc2nc3ccccc3nc2Nc2ccc3nsnc3c2)cc1	58.5% and 50.6%
Nc1nc(SC/C=C/CCl)c2[nH]cnc2n1	112% and 115%
CC(=O)Oc1cc(C(=O)O)cc(OC(C)=O)c1OC(C)=O	116% and 102%
NC(=S)NN=C1CCC(C2CCCCC2)CC1 (stereo not given)	95.9% and 88.2%
Cn1c(=O)n(-c2ccc(C(C)(C)C#N)cc2)c2c3cc(-c4cnc5ccccc5c4)ccc3ncc21	1.14% (active) and -0.589% (active)

Structure (SMILES)	growth
CC(C)(C)c1ccc(O)c(CNC2CCCCC2)c1	97.6% and 100%
O=C(/C=C\c1ccnc2ccccc12)c1ccc([N+](=O)[O-])cc1	112% and 115%
O=C(/C=C/c1ccccn1)c1ccccc1O	100% and 113%
O=C1c2ccccc2C(=O)N1/N=C/c1ccc2c(c1)OCO2	95.1%
Cc1ccc(S(=O)(=O)NCN2C(=O)c3ccccc3C2=O)cc1	105%
CCOC(=O)c1sc(N)nc1-c1ccccc1	97%
OC(CSc1ccccc1)CN1CCN(c2cccc(Cl)c2)CC1 (stereo not given)	108% and 102%
CC1=C(/C=C/C(C)=C/C=C/C(C)=C/C(=O)Nc2ccc(O)cc2)C(C)(C)CCC1	101%
Nc1ccccc1Nc1ccccc1	86.5% and 93%
N/C(=N\N=C\c1ccc2c(c1)OCO2)N/N=C\c1ccc2c(c1)OCO2	108% and 101%
Cc1nn(-c2ccccc2)nc1C(=O)Nc1ccccc1C(=O)NCC1CC1	111% and 76.7%
CN1CCN(CCC=C2c3ccccc3Sc3ccc(S(=O)(=O)N(C)C)cc32)CC1	66.9% and 77.2%
COc1cc2nc(N3CCN(C(=O)C4COc5ccccc5O4)CC3)nc(N)c2cc1OC (stereo not given)	123% and 75.6% and 99.4%
O=C(CN1CCN(c2cc3c(cc2F)c(=O)c(C(=O)O)cn3C2CC2)CC1)Nc1ccc(Cl)cc1	53.8% and 56%
O=C(CCc1ccc(O)cc1)N/N=C/c1cc(Br)ccc1O	38.9%
NC(=S)N/N=C(\c1ccc(Br)cc1)C1CC1	101% and 83.7%
Oc1ccccc1/C=N\NC(=S)N/N=C/c1ccccc1O	24.8% and 29.7%
O=C(Oc1cccc(OC(=O)c2ccccc2)c1)c1ccccc1	101% and 97.8%

same assay, conditions: 100 µM

Structure (SMILES)	growth
Cc1[nH]c(-c2nc3ccccc3[nH]2)c(C)c1C(=O)NC(C)C1CCCCC1 (stereo not given)	-96.3% (active)
